Source: the supplement of paper PMC10646978
± gives the standard deviation.

Experiments:
Conditions in all cases: modulator concentration 10 µM
[1] = tested on: RAW-Dual (murine macrophage reporter line); assay: NF-kB reporter (SEAP) activity fold change vs agonist alone; higher = enhanced NF-kB activity
Procedure, shortened: (§1)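 RAW-Dual murine macrophage reporter cells were plated at 50 000 per well in 384-well plates, pin-transferred compound to 10 μM final, and pre-incubated for 1 hour at 37 °C before a PRR agonist was added and the cells incubated overnight. NF-κB activity was read from supernatant SEAP with QUANTI-Blue at 620 nm absorbance, and IRF activity from Lucia luciferase with QUANTI-Luc by luminescence. Each signal was expressed as fold change by dividing by the mean agonist-only control on the same plate. Two replicate plates were averaged, with errors obtained by propagation.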

[2] = tested on: RAW-Dual (murine macrophage reporter line); assay: IRF reporter (Lucia luciferase) activity fold change vs agonist alone; higher = enhanced IRF activity
Procedure, shortened: as §1

[3] = tested on: RAW-Dual (murine macrophage reporter line); assay: viability score (confluency relative to resting cells, overnight) (fraction); higher = more viable, active = viable (0.7 or more)
Procedure, shortened: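 RAW-Dual macrophages in 384-well plates were treated overnight with compound at 10 μM final. IncuCyte imaging recorded confluency, and IncuCyte software built two confluency masks across every imaged well. The viability score expresses confluency relative to resting cells and was judged against a cutoff, which a compound met only if both masks exceeded 70% of resting cells.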

[4] = agonist: CpG ODN 1826 0.5 ug/mL

Row | Compound | NF-kB reporter [1, 4] | NF-kB reporter ([1]; agonist: LPS 0.1 ug/mL) | NF-kB reporter ([1]; agonist: MPLA […]) | IRF reporter ([2]; agonist: 3'3'-cGAMP 10 ug/mL) | IRF reporter ([2]; agonist: LPS 0.1 ug/mL) | IRF reporter ([2]; agonist: MPLA […]) | viability score [3]
1 | O=C(NCCCOc1cccc2cccnc12)c1cnccn1 | 1.03 ± 0.059 | 0.979 ± 0.094 | 0.998 ± 0.035 | 0.95 ± 0.036 | 1.01 ± 0.052 | 0.99 ± 0.1 | 1 (active)
2 | Cc1cc(Cl)ccc1OCC(O)CN1CC(C)OC(C)C1.Cl (configuration not stated) | 0.764 ± 0.068 | 0.939 ± 0.1 | 0.934 ± 0.081 | 0.937 ± 0.043 | 1.05 ± 0.068 | 1.01 ± 0.087 | 0.977 (active)
3 | CNc1ccc([N+](=O)[O-])cc1-n1cnc(-c2ccc([N+](=O)[O-])cc2)c1 | 0.853 ± 0.068 | 0.807 ± 0.038 | 1.37 ± 0.12 | 1.02 ± 0.046 | 1.41 ± 0.082 | 1.58 ± 0.15 | 1.02 (active)
4 | CSc1ccc(C(=O)O)s1 | 1.02 ± 0.13 | 1.08 ± 0.09 | 1.03 ± 0.065 | 1.01 ± 0.21 | 1.03 ± 0.059 | 1.03 ± 0.15 | 1.01 (active)
5 | CCN(Cc1ccncc1)C(=O)C(CO)c1ccccc1 (configuration not stated) | 0.998 ± 0.087 | 0.997 ± 0.11 | 1.04 ± 0.071 | 0.972 ± 0.076 | 0.954 ± 0.058 | 0.932 ± 0.08 | 1 (active)
6 | O=C(c1csc(-c2ccccc2)n1)N1CCCN(C2CCC2)CC1 | 0.763 ± 0.041 | 1.17 ± 0.094 | 0.937 ± 0.063 | 0.927 ± 0.081 | 1.19 ± 0.13 | 1.24 ± 0.12 | 1.01 (active)
7 | c1ccc(OCc2nnc(-c3ccccc3)o2)cc1 | 1.15 ± 0.1 | 1.19 ± 0.09 | 1.14 ± 0.037 | 0.87 ± 0.078 | 0.937 ± 0.044 | 0.973 ± 0.076 | 0.999 (active)
8 | CC(C)Sc1ccc(CC(=O)Nc2cnoc2)cc1 | 0.869 ± 0.044 | 1.01 ± 0.09 | 1.15 ± 0.095 | 0.848 ± 0.051 | 1.01 ± 0.24 | 1.1 ± 0.4 | 0.912 (active)
9 | Cc1sc(NC(=O)c2cc(Cl)ccc2[N+](=O)[O-])nc1-c1ccccc1 | 1 ± 0.064 | 1.08 ± 0.089 | 0.951 ± 0.034 | 0.983 ± 0.046 | 1.08 ± 0.055 | 1.08 ± 0.12 | 1 (active)
10 | Br.O=S(=O)(c1ccc(-c2csc(Nc3ccc(Br)cc3)n2)cc1)N1CCCCC1 | 0.859 ± 0.072 | 1.08 ± 0.088 | 0.988 ± 0.034 | 0.938 ± 0.16 | 1.01 ± 0.042 | 0.926 ± 0.11 | 1 (active)
11 | CC(=O)N=c1sc(S(N)(=O)=O)nn1C [Prestw-802] | 1.06 ± 0.11 | 0.991 ± 0.098 | 1.02 ± 0.12 | 0.986 ± 0.031 | 1.26 ± 0.15 | 1.39 ± 0.19 | 1.03 (active)
12 | O=S(=O)(NCCOCc1ccccc1)c1ccccc1 | 1.13 ± 0.093 | 1.05 ± 0.076 | 1.04 ± 0.14 | 1.02 ± 0.068 | 1.19 ± 0.18 | 1.27 ± 0.21 | 0.966 (active)
13 | c1coc(CNc2nc(-c3ccncc3)cs2)c1 | 0.857 ± 0.073 | 0.863 ± 0.13 | 1.25 ± 0.11 | 0.492 ± 0.03 | 1.12 ± 0.08 | 1.14 ± 0.097 | 0.981 (active)
14 | CN1CC[C@H](c2c(O)cc(O)c3c(=O)cc(-c4ccccc4Cl)oc23)[C@H](O)C1 | 0.118 ± 0.009 | 0.0512 ± 0.004 | 0.104 ± 0.01 | 0.0122 ± 0.0028 | 0.0166 ± 0.001 | 0.0196 ± 0.0027 | 0.0463 (inactive)
15 | CCOc1ccc(C(=O)NCc2cccnc2)cc1Br | 1.23 ± 0.07 | 1.06 ± 0.14 | 1.04 ± 0.036 | 0.911 ± 0.058 | 0.934 ± 0.14 | 1.08 ± 0.26 | 0.999 (active)
16 | CCN1C(=O)CC(NCCc2ccc(S(N)(=O)=O)cc2)C1=O (configuration not stated) | 0.979 ± 0.056 | 1.03 ± 0.074 | 0.905 ± 0.065 | 0.961 ± 0.035 | 1.46 ± 0.19 | 1.22 ± 0.16 | 0.997 (active)
17 | COC(=O)C1=C(C)NC(C)=C(C(=O)OC(C)C)C1c1cccc2nonc12 (configuration not stated) | 0.79 ± 0.062 | 0.942 ± 0.073 | 1.11 ± 0.096 | 0.645 ± 0.04 | 1.08 ± 0.07 | 0.967 ± 0.14 | 1 (active)
18 | CC(C)N1CCN(c2ccc(OC[C@H]3CO[C@](Cn4cncn4)(c4ccc(Cl)cc4Cl)O3)cc2)CC1 | 1.04 ± 0.078 | 1.15 ± 0.077 | 1.08 ± 0.027 | 0.832 ± 0.048 | 1.05 ± 0.042 | 1.02 ± 0.11 | 0.997 (active)
19 | O=C(NCCn1nc(-c2ccccn2)c2c1CCCC2)c1c(F)cccc1Cl | 1.12 ± 0.062 | 1.19 ± 0.12 | 0.921 ± 0.043 | 0.975 ± 0.049 | 1.1 ± 0.068 | 1.2 ± 0.26 | 1 (active)
20 | O=C(C=Cc1ccc(Br)cc1)c1c(-c2ccccc2)c2cc(Cl)ccc2[nH]c1=O | 0.876 ± 0.068 | 0.792 ± 0.055 | 1.03 ± 0.099 | 0.858 ± 0.039 | 1.4 ± 0.09 | 1.5 ± 0.16 | 0.997 (active)
21 | CCOc1ccc(Cc2cc([C@@H]3O[C@H](SC)[C@@H](O)[C@H](O)[C@H]3O)ccc2Cl)cc1 | 0.968 ± 0.25 | 1.27 ± 0.072 | 1.06 ± 0.098 | 1.03 ± 0.053 | 0.957 ± 0.18 | 1.07 ± 0.11 | 0.694 (inactive)
22 | Cc1cc(C(=O)N2CCC(Oc3cccc4cccnc34)CC2)n(C)n1 | 0.994 ± 0.3 | 1.08 ± 0.054 | 1.07 ± 0.081 | 0.942 ± 0.035 | 1.03 ± 0.11 | 1.13 ± 0.18 | 0.536 (inactive)
23 | COc1ccc(OC)c(NC(=O)COc2cccc3c2OC(C)(C)C3)c1 | 0.489 ± 0.039 | 1.2 ± 0.095 | 1.22 ± 0.053 | 0.777 ± 0.054 | 0.912 ± 0.059 | 1.02 ± 0.077 | 0.976 (active)
24 | O=C(c1ccc(Cl)cc1)c1ccc(N2CCOCC2)c([N+](=O)[O-])c1 | 0.696 ± 0.061 | 1.04 ± 0.08 | 0.735 ± 0.044 | 1.11 ± 0.027 | 1.62 ± 0.24 | 1.41 ± 0.24 | 1 (active)
25 | Cc1ccc(O)c([C@H](CCN(C(C)C)C(C)C)c2ccccc2)c1.O=C(O)[C@H](O)[C@@H](O)C(=O)O | 0.67 ± 0.061 | 0.881 ± 0.081 | 1.26 ± 0.089 | 0.656 ± 0.042 | 0.951 ± 0.051 | 0.729 ± 0.073 | 0.979 (active)
26 | Cl.Cn1cc(C(=O)[C@@H]2CCc3nc[nH]c3C2)c2ccccc21 | 0.806 ± 0.078 | 0.83 ± 0.11 | 0.878 ± 0.027 | 0.906 ± 0.056 | 0.973 ± 0.11 | 1.01 ± 0.078 | 0.997 (active)
